The source of these data is PubChem BioAssay.

SMILES strings stand for the structures. Activity calls are given as the source filed them.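 Rule for the calls, unless noted: active = mean z-score across replicates of 1.96 or higher in either the MELAS or the Rieske mutant cell line; inactive = the rest.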

Test [1] in a line: sensitizers of A549 cells to miR-34 induction, primary screen, imaging, A549 dox-inducible miR-34, nuclei and caspase counts (AID 1347080;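 active = compounds whose cell count with miR-34 switched on is under 0.7 times the count with it off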). The conditions noted are these: A549 miR-34 inducible, Hoechst nuclei count, 48 h.
Test [2] in a line: survival rescue of mitochondrial mutant cells in low glucose, primary screen, MELAS cybrids, Rieske KO mouse fibroblasts, CellTiter-Glo (AID 1508586).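 Note: z relative to plate mean and SD of compound and empty wells.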
[3] abbreviates: stronger effect = lower value, cell number ratio, induced over uninduced.
Setting [4] is: measured here: relative caspase fold change +Dox/-Dox.
[5] abbreviates: measured here: total cells with miR-34 induction, stronger effect = lower value.
The mark [6] stands for this setting: measured here: total cells without miR-34 induction.
[7] abbreviates: MELAS cybrid survival, CellTiter-Glo 48 h, stronger effect = higher value.
Setting [8] is: Rieske KO mouse fibroblast survival, CellTiter-Glo 72 h.
Note: test concentration not given here.

Take `CCCC(Nc1nc(-c2ccc(NC(=O)NCC)c(OC)c2)ncc1C)c1cccnc1` (configuration not stated): the values for the fold change in test [1] (setting [3]) and in test [1] (setting [4]) were 1.06 (inactive) and 0.656, respectively. In addition, the cell count in test [1] (setting [5]) worked out at 1450; in test [1] (setting [6]), 1370. Besides, the z-score in test [2] (setting [7]) was 2.93 (active); in test [2] (setting [8]), -1.09.
For `COc1cc(F)c(F)c(Nc2ccc(I)cc2F)c1NS(=O)(=O)C1(CC(O)CO)CC1` (configuration not stated), the fold change is 0.923 (inactive) in test [1] (setting [3]) and 0.76 in test [1] (setting [4]). Besides, the results for the cell count in test [1] (setting [5]) and in test [1] (setting [6]) were 2970 and 3220, respectively. For the same molecule, the z-score in test [2] (setting [7]) is -0.764 (inactive); in test [2] (setting [8]), -0.645.
For the molecule `Cc1ccc(C(=O)N(CCCN)C(c2nc3cc(Cl)ccc3c(=O)n2Cc2ccccc2)C(C)C)cc1` (configuration not stated), the fold change in test [1] (setting [3]) is 0.993 (inactive); in test [1] (setting [4]) it was 0.877. Also, the cell count was 1340 in test [1] (setting [5]) and 1350 in test [1] (setting [6]). Besides, the z-score in test [2] (setting [7]) is 0.859 (inactive); in test [2] (setting [8]) it was -0.608.
Regarding `C[C@]12C=CC(=O)C=C1CC[C@H]1[C@@H]3CC(O)[C@@](O)(C(=O)CO)[C@@]3(C)CC(O)[C@]12F` (some centres not stated), the fold change in test [1] (setting [3]) is 0.898 (inactive); in test [1] (setting [4]) it was 0.627. The figures for the cell count in test [1] (setting [5]) and in test [1] (setting [6]) were 5780 and 6430, respectively. Further, the z-score was 0.159 (inactive) in test [2] (setting [7]) and -0.119 in test [2] (setting [8]).
Consider `Cc1[nH]c2ccccc2c1CCNCc1ccc(C=CC(=O)NO)cc1`, for which the figures for the fold change in test [1] (setting [3]) and in test [1] (setting [4]) were 0.894 (inactive) and 0.866, respectively. The cell count in test [1] (setting [5]) stood at 1040; in test [1] (setting [6]) it was 1160. In addition, the z-score in test [2] (setting [7]) was -0.232 (inactive); in test [2] (setting [8]), -2.76.
In the case of `N#CC1CCCN1C(=O)CNC12CC3CC(CC(O)(C3)C1)C2` (configuration not stated), the values for the fold change in test [1] (setting [3]) and in test [1] (setting [4]) were 0.959 (inactive) and 0.68, respectively. The cell count in test [1] (setting [5]) stood at 8400; in test [1] (setting [6]), 8750. The values for the z-score in test [2] (setting [7]) and in test [2] (setting [8]) were -0.00674 (inactive) and 0.11, respectively.
As for `COCCOC(=O)C1=C(C)NC(C)=C(C(=O)OCC=Cc2ccccc2)C1c1cccc([N+](=O)[O-])c1` (configuration not stated), the figures for the fold change in test [1] (setting [3]) and in test [1] (setting [4]) were 1.06 (inactive) and 0.275, respectively. Also, the values for the cell count in test [1] (setting [5]) and in test [1] (setting [6]) were 6590 and 6240, respectively. Further, the z-score in test [2] (setting [7]) is -0.669 (inactive); in test [2] (setting [8]) it was 0.105.
Consider `CC(=O)OCC(=O)[C@]12OC(C)(C)OC1C[C@H]1[C@@H]3CC(F)C4=CC(=O)C=C[C@]4(C)[C@]3(F)C(O)C[C@@]12C` (some centres not stated), for which the fold change in test [1] (setting [3]) was 0.819 (inactive); in test [1] (setting [4]) it was 1.14. Moreover, the cell count in test [1] (setting [5]) was found to be 5400; in test [1] (setting [6]), 6590. Further, the z-score was -0.325 (inactive) in test [2] (setting [7]) and -0.647 in test [2] (setting [8]).
Regarding `CS(=O)(=O)c1ccc(C(O)C(CF)NC(=O)C(Cl)Cl)cc1` (configuration not stated), the fold change was 0.937 (inactive) in test [1] (setting [3]) and 0.642 in test [1] (setting [4]). For the same molecule, the results for the cell count in test [1] (setting [5]) and in test [1] (setting [6]) were 8270 and 8820, respectively. For the same molecule, the figures for the z-score in test [2] (setting [7]) and in test [2] (setting [8]) were 0.0143 (inactive) and -0.0314, respectively.
For `NS(=O)(=O)c1ccc(NC(=O)Nc2ccc(F)cc2)cc1`, the values for the fold change in test [1] (setting [3]) and in test [1] (setting [4]) were 0.971 (inactive) and 0.438, respectively. Further, the cell count was found to be 8130 in test [1] (setting [5]) and 8360 in test [1] (setting [6]). For the same molecule, the z-score in test [2] (setting [7]) was -0.152 (inactive); in test [2] (setting [8]), -0.0443.
For `CC(NC(=O)C(C#N)=Cc1cccc(Br)n1)c1ccccc1` (configuration not stated), the values for the fold change in test [1] (setting [3]) and in test [1] (setting [4]) were 1.21 (inactive) and 0.817, respectively. For the same molecule, the cell count turned out to be 1620 in test [1] (setting [5]) and 1340 in test [1] (setting [6]). For the same molecule, the z-score was 0.502 (inactive) in test [2] (setting [7]) and 0.371 in test [2] (setting [8]).
On to `CCCCCCOC(=O)N=C(N)c1ccc(NCc2nc3cc(C(=O)N(CCC(=O)OCC)c4ccccn4)ccc3n2C)cc1`, for which the fold change is 0.94 (inactive) in test [1] (setting [3]) and 0.85 in test [1] (setting [4]). Also, the figures for the cell count in test [1] (setting [5]) and in test [1] (setting [6]) were 8810 and 9380, respectively. In addition, the z-score in test [2] (setting [7]) is -0.278 (inactive); in test [2] (setting [8]), 0.124.
`CC(C)CN(C[C@H](O)[C@@H](Cc1ccccc1)NC(=O)O[C@@H]1CO[C@H]2OCC[C@H]21)S(=O)(=O)c1ccc(N)cc1`: the fold change in test [1] (setting [3]) is 0.938 (inactive); in test [1] (setting [4]), 0.791. Further, the cell count in test [1] (setting [5]) amounted to 7440; in test [1] (setting [6]), 7930. Besides, the results for the z-score in test [2] (setting [7]) and in test [2] (setting [8]) were -0.364 (inactive) and 0.28, respectively.
`CC(=O)c1cc([N+](=O)[O-])c(Sc2cccc(Cl)c2Cl)s1`: the fold change was 0.882 (inactive) in test [1] (setting [3]) and 0.345 in test [1] (setting [4]). The cell count in test [1] (setting [5]) worked out at 7980; in test [1] (setting [6]), 9050. The z-score in test [2] (setting [7]) was -0.31 (inactive); in test [2] (setting [8]) it was 0.849.
With `Cc1cc(C)c(C=C2C(=O)Nc3ccccc32)[nH]1`, the fold change in test [1] (setting [3]) is 0.941 (inactive); in test [1] (setting [4]) it was 0.528. Also, the values for the cell count in test [1] (setting [5]) and in test [1] (setting [6]) were 5670 and 6030, respectively. Moreover, the results for the z-score in test [2] (setting [7]) and in test [2] (setting [8]) were 0.363 (inactive) and -0.0507, respectively.
As for `COc1cccc2c1C(=O)c1c(O)c3c(c(O)c1C2=O)C[C@@](O)(C(=O)CO)C[C@@H]3OC1CC(N)C(OC2CCCCO2)C(C)O1` (some centres not stated), the fold change in test [1] (setting [3]) was 1.07 (inactive); in test [1] (setting [4]), 1.21. The cell count in test [1] (setting [5]) turned out to be 1240; in test [1] (setting [6]), 1150. Besides, the figures for the z-score in test [2] (setting [7]) and in test [2] (setting [8]) were 3.19 (active) and -0.724, respectively.
Take `Cc1ccc(Cl)cc1N(CC(=O)Nc1c(F)cccc1F)S(C)(=O)=O`: the fold change in test [1] (setting [3]) was 0.888 (inactive); in test [1] (setting [4]), 0.518. Moreover, the cell count turned out to be 8090 in test [1] (setting [5]) and 9110 in test [1] (setting [6]). Moreover, the z-score in test [2] (setting [7]) was -0.403 (inactive); in test [2] (setting [8]), 0.642.
